Screening results: PubChem, National Center for Advancing Translational Sciences (NCATS)
Hits are enriched below; roughly 12% of the tested compounds scored in any of these assays.
ALDH1A1 block = inhibitors of human aldehyde dehydrogenase 1A1; Potency, µM (series often up to 75.3 µM), for inactives: top-dose activity, negative = inhibition, usual class: inhibitors; Purified ALDH1A1, NADH fluorescence, propionaldehyde substrate; P00352; actives 7.3% (n = 220,000); active means well fitted inhibition curve with a large enough effect, not every such curve was filed as active; inconclusive means small, poorly fitted or top-dose-only effect, or another doubt; inactive means no such curve, though single readings can be large or run the other way;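 further: plate controls were no enzyme wells and a reference inhibitor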
Target sequence (P00352 whole entry, looked up): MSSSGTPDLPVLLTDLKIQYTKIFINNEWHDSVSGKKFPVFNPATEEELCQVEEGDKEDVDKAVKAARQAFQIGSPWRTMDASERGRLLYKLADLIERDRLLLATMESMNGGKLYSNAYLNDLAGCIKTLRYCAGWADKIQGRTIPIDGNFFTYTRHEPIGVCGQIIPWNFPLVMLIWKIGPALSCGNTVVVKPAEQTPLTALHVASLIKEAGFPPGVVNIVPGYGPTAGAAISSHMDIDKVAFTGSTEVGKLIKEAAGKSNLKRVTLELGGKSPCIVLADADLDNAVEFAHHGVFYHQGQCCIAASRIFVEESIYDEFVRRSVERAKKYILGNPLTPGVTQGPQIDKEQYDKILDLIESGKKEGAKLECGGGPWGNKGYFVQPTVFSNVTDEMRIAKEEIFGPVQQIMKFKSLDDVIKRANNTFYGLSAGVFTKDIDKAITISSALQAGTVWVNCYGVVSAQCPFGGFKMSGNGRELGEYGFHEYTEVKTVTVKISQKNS
VP16 counter = Gal4-VP16 reporter inhibition counter-screen. Drosophila S2 Gal4-VP16 UAS-luciferase, luminescence, 20 h. Potency, µM (highest dose often 53.6 µM), for the others: at the highest dose activity, negative = inhibition, actives largely listed as inhibitors. actives 3.5% (n = 310,000). AID 2546;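 further: Gal4-VP16 expression switched on by copper sulfate through the metallothionein promoter; nearly all actives have a fitted effect of over 50% in size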
RORgamma inh = ROR gamma (mouse) transcription inhibition; P51450; Drosophila S2 Gal4-RORgamma UAS-luciferase reporter, 20 h; Potency, µM (series often up to 53.6 µM), inactives show top-dose activity change, negative = inhibition, hits mostly inhibitors; actives 5.4% (n = 310,000); AID 2551; further: nearly all actives have a fitted effect of over 60% in size
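Luminescence from a UAS-regulated Photinus luciferase reporter in stably transfected Drosophila Schneider cells is measured; decreased signal marks ROR gamma inhibition. Fusion expression is induced by 700 uM copper sulfate for 20 hr.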
PLK1 PBD block = PLK1 (human) polo-box domain binding inhibition; Plk1 PBD binding of FITC phosphopeptide, fluorescence polarization; actives 2.8% (n = 360,000); Potency, µM, for inactives: max response, negative = inhibition, actives largely listed as inhibitors; further: series mostly up to about 57 µM; nearly all actives have a fitted effect of over 65% in size
Sfp PPTase inh = blocks B. subtilis Sfp PPTase activity; AID 1490; Q9F4F7; Potency, µM, for the others: largest response in the series, negative = inhibition, most hits filed as inhibitors; Biochemical Sfp PPTase activity, qHTS; actives 3.5% (n = 310,000);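 further: the enzyme is Sfp with the accession as filed and its product quenches rhodamine fluorescence; 0% = enzyme reaction without inhibitor and -100% = no enzyme wells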
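After 15 min at room temperature with compound, 15 nM Sfp received 5 uM rhodamine-CoA plus 12.5 uM BHQ-2-ybbR (50 mM Hepes pH 7.6, 10 mM MgCl2). Rate came from the fluorescence difference over 30 min, ex 525/em 598 nm.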
Active calls of the source: *; [ ] = dose if it differs, or a comment. Unless noted, the call rests on the fitted dose curve; in most records, active means well fitted curve in the direction sought with a large enough effect; inconclusive means small, poorly fitted or top-dose-only effect, or another doubt; inactive means no such curve, though single readings can be large; an effect the other way counts as inactive or inconclusive. Unless noted, on the % scale 0 is the no-effect control and ±100 the full control effect; potency means the concentration at half of the fitted maximal effect.

Screening CCOC(=O)N1CCC(n2c(=S)[nH]c3ccccc3c2=O)CC1 returned ALDH1A1 block 11.5%, VP16 counter 7.08µM*, RORgamma inh 8.91µM*, PLK1 PBD block -5.9% and Sfp PPTase inh 22.6%.
`CCCC(=O)N1CCC1(C)C(=O)Nc1ccc(OC)c(OC)c1` (configuration not stated) gave PLK1 PBD block 3.6%.
`N[C@@H](CCC(=O)N[C@H](CSN=O)C(=O)NCC(=O)O)C(=O)O` gave ALDH1A1 block -7.1%.
`Cc1nn(C)c(C)c1C(C)NC(=O)c1cc(COc2ccc(F)c(F)c2)on1` (configuration not stated) gave VP16 counter -0.5%, RORgamma inh inconclusive, PLK1 PBD block 26.7µM* and Sfp PPTase inh 0.7%.
`O=C(Nc1ccc(Cc2ccncc2)cc1)c1ccc(S(=O)(=O)N2CCOCC2)cc1` gave ALDH1A1 block inconclusive, VP16 counter 7.08µM*, RORgamma inh -41.2%, PLK1 PBD block -7.0% and Sfp PPTase inh 0.8%.
For NC(=O)CC(NC(=O)c1ccc(Br)cc1)c1ccc(NCc2ccc(F)c(F)c2)c([N+](=O)[O-])c1 (configuration not stated) the results were VP16 counter 3.2%, RORgamma inh inconclusive, PLK1 PBD block -3.6% and Sfp PPTase inh 50.1µM*.
For Cc1ccccc1S(=O)(=O)N1[C@@H](c2ccc(Cl)cc2)C(C(=O)O)=CC[C@H]1c1ccc(Cl)cc1 the results were PLK1 PBD block 29.9µM*.
For O=C(C1=C(O)C(=O)N(CCN2CCOCC2)C1c1cccnc1)c1cc2ccccc2o1 (configuration not stated) the results were ALDH1A1 block 35.5µM*, VP16 counter -7.8%, RORgamma inh 7.6%, PLK1 PBD block -12.3% and Sfp PPTase inh -1.7%.
Fc1ccc(Nc2ncnc3sc4c(c23)CCC4)cc1 was read as ALDH1A1 block -2.1%, VP16 counter 4.8%, RORgamma inh -1.7%, PLK1 PBD block 3.3% and Sfp PPTase inh -13.9%.
Screening COc1ccc(C2/C=C\CN(C(=O)c3ccc(C)cc3)C(C)C(=O)N2Cc2ccc(F)cc2)cc1 (configuration not stated) returned VP16 counter -18.0%, RORgamma inh 28.5% and Sfp PPTase inh -1.2%.
`CCOc1ccccc1N1CC(C(=O)N2CCc3ccccc3C2)CC1=O` (configuration not stated) gave ALDH1A1 block -7.7%, VP16 counter 1.1%, RORgamma inh 1.3%, PLK1 PBD block 3.36µM* and Sfp PPTase inh 15.5%.
`O=[N+]([O-])c1ccc(N=Nc2ccc(O)cc2O)cc1` gave ALDH1A1 block 10µM*, VP16 counter 0.631µM*, RORgamma inh inconclusive, PLK1 PBD block -3.5% and Sfp PPTase inh -9.6%.
For COc1cc(/C=C(/C(=O)c2cccs2)c2nc3ccccc3[nH]2)cc(OC)c1O the results were ALDH1A1 block inconclusive, VP16 counter inconclusive, RORgamma inh inconclusive, PLK1 PBD block -8.5% and Sfp PPTase inh -22.0%.
`CC(=O)c1cc(C#N)c(SCc2ccccc2)nc1C` gave ALDH1A1 block 17.8µM*, VP16 counter 4.3%, RORgamma inh -1.1%, PLK1 PBD block -8.8% and Sfp PPTase inh -17.0%.
Screening O=C(Nc1nc2ccccc2[nH]1)c1ccccc1 returned ALDH1A1 block 7.4%, VP16 counter 7.94µM*, RORgamma inh 6.31µM*, PLK1 PBD block -3.1% and Sfp PPTase inh 18.6%.
`Cc1nnc(Nc2ccccc2)n(N)c1=O` gave ALDH1A1 block 22.2%, VP16 counter 7.9%, RORgamma inh 5.4%, PLK1 PBD block -4.7% and Sfp PPTase inh 15.2%.
COC(=O)C1C2C=CC(C3CC23)C1C(=O)OCC(=O)c1ccccc1 (configuration not stated) was read as ALDH1A1 block -17.9%, VP16 counter 17.0%, RORgamma inh 19.8%, PLK1 PBD block -2.7% and Sfp PPTase inh 11.7%.
Cc1onc(-c2ccccc2)c1C(=O)N/N=C/c1c[nH]c2ccccc12 was read as ALDH1A1 block inconclusive, VP16 counter 7.08µM*, RORgamma inh 2.82µM*, PLK1 PBD block 23.8µM* and Sfp PPTase inh -8.8%.
For C=CCCC(=O)N1C[C@@H](CO)[C@@H](NC)C[C@H]1c1ccccc1Br the results were PLK1 PBD block -21.0%.
